# Measured values from PubChem BioAssay (NCATS).
# Inconclusive results are not listed. A call without a number means that no potency is given here. Calls of active or inactive are those of the source. Calls follow the shape of the dose curve; as a rule, active = well fitted inhibition curve with a large enough effect; inconclusive = small, poorly fitted or top-dose-only effect; inactive = flat fitted curve, though single readings scatter.
# Target: Phospholipid hydroperoxide glutathione peroxidase GPX4 (Homo sapiens) (UniProt P36969)
# Assay: Primary qHTS Assay for Inhibitors of Recombinant Selenoprotein Glutathione Peroxidase 4 (GPX4) (AID 1845192); also: nearly all actives have a fitted effect of over 65% in size
# Details: recombinant GPX4, GR-coupled NADPH fluorescence, 15 min; series mostly up to 50 µM
# Summary of the method: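 NADPH consumption, followed by fluorescence at 340/450 nm between 0 and 15 min, reports GPX4 activity via coupled glutathione reductase (100 nM). Enzyme 200 nM was pre-exposed to compound 30 min; 0.5 mM cumene hydroperoxide and 1 mM GSH served as substrates.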
# Potency is read from the fitted curve at half-maximal effect.
# Sequence of Phospholipid hydroperoxide glutathione peroxidase GPX4 (Homo sapiens) (P36969 whole entry, looked up): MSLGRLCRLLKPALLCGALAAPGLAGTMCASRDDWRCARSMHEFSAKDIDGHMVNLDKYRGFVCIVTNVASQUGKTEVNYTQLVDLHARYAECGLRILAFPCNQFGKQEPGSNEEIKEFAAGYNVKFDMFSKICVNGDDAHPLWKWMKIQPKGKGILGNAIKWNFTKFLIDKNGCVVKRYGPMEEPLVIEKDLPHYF
Compound,Potency,outcome
O=[N+]([O-])c1c(Cl)cccc1-c1c[nH]cc1Cl,inactive,–
O=P(O)(O)OP(=O)(O)O,inactive,–
FC(F)OC(Cl)C(F)(F)F (stereo not drawn),inactive,–
CC(C)(C)NCC(O)CSc1nc(-c2ccc(C(N)=O)s2)cs1 (stereo not drawn),12.6 µM (active),–
c1ccc2ccccc2c1,inactive,–
CN(C)CCC=C1c2ccccc2C(C)(C)c2ccccc21,inactive,–
C=CC1=C(C(=O)O)N2C(=O)[C@@H](NC(=O)/C(=N\O)c3csc(N)n3)[C@H]2SC1 (stereo in doubt),inactive,–
CCCCCCCCCCCCCCCC(=O)OC[C@@H](O)[C@H]1OC[C@H](O)[C@H]1O,inactive,–
C[C@@H]1C[C@H]2[C@@H]3C[C@H](F)C4=CC(=O)C=C[C@]4(C)[C@@]3(Cl)[C@@H](O)C[C@]2(C)[C@H]1C(=O)COC(=O)C(C)(C)C,inactive,–
NCCCC[C@H](N)C(=O)O,–,inactive [at 0.409 µM]
CC1(C)[C@@H]2CC[C@@]1(C)[C@H](OC(=O)CSC#N)C2,inactive,–
N#Cc1ccc2c(c1)N(CCCN1CCC(O)CC1)c1ccccc1S2,inactive,–
OCCCNc1ccccc1,inactive,–
NC(=O)[C@@H]1C[C@]2(NC(=O)NC2=O)c2cc(F)ccc2O1,inactive,–
CCCCC[C@H](O)/C=C/[C@@H]1[C@H]2C/C(=C/CCCC(=O)O)O[C@H]2C[C@H]1O,inactive,–
C[C@H](CCC(=O)O)[C@H]1CC[C@H]2[C@@H]3[C@H](O)C[C@@H]4C[C@H](O)CC[C@]4(C)[C@H]3C[C@H](O)[C@]12C,inactive,–
CN(C)c1ccc(C(=C2C=CC(=[N+](C)C)C=C2)c2c(O)c(S(=O)(=O)[O-])cc3cc(S(=O)(=O)O)ccc23)cc1,inactive,–
CCCc1ccc(C(=O)O)cc1,inactive,–
